Compound activity as filed in PubChem.
MCF10A rerep: inducers of DNA re-replication in MCF 10A breast cells. MCF 10A DNA re-replication, Hoechst nuclear intensity, 48 h. Potency, µM (top dose mostly 46.1 µM), inactives show at the top dose activity, positive = re-replication, most hits filed as activators. 2.9% of 350,000 active. AID 624296; also: potency is read from the fitted curve at half-maximal effect; % of control where 0% means no effect; nearly all actives have a fitted effect of over 50% in size
KB-V1 cytotox: kills drug-selected multidrug resistant KB-V1 cells | KB-V1 MDR cells viability, CellTiter-Glo, 72 h | 3.4% of 400,000 active | Potency, µM (highest dose often 46.1 µM), hits mostly cytotoxic; also: potency is read from the fitted curve at half-maximal effect; % is scaled to controls: 0 for no effect and ±100 for the full control effect; nearly all actives have a fitted effect of over 60% in size
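Readout: CellTiter-Glo luminescence, 10 min after addition. Cells: KB-V1 MDR subline, 72 h at 37 degrees C with compound. Analysis: corrected, normalized data fitted to concentration-effect curves.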
SW480 rerep: DNA re-replication induction in SW480 cells | Potency, µM (doses to about 46.1 µM), for inactives: at the highest dose re-replication activation, actives largely listed as activators | 1.8% of 340,000 active | SW480 DNA re-replication, Hoechst DNA content imaging, 48 h; also: potency is read from the fitted curve at half-maximal effect; % of control where 0% means no effect; nearly all actives have a fitted effect of over 55% in size
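First, 250 cells per well were seeded. Next, compound or vehicle (23 nL) was pinned in, plates sat 48 hr at 37 C. Finally Hoechst was added for 40 min before fluorescence scanning.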
Giardia killer: Giardia lamblia killing | Giardia lamblia trophozoite viability | activity change, % at 7.66 µM, hits read low | 0.15% of 340,000 active; in the data active = activity change below about -80%; inconclusive = between about -30% and that limit;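 also: parasites exposed to compound for two days anaerobically before the ATP read; % is scaled to controls: 0 for no effect and ±100 for the full control effect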
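Trophozoites 100 cells/well + cpd; 48 hrs, 37 deg C, anaerobic. ATPLite 1-Step added, 15-30 min RT, luminescence read (ATP-based viability).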
KB-3-1 tox: KB-3-1 parental cell cytotoxicity; 1.4% of 400,000 active; KB-3-1 viability, CellTiter-Glo ATP luminescence, 72 h; Potency, µM (titrated, usually from 46.1 µM), usual class: cytotoxic; also: potency is read from the fitted curve at half-maximal effect; % is scaled to controls: 0 for no effect and ±100 for the full control effect; nearly all actives have a fitted effect of over 60% in size
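Parental KB-3-1 adenocarcinoma cells in phenol-red-free DMEM with 10% FBS were pin-treated with compounds at several concentrations, incubated 72 h at 37 °C, and viability read by CellTiter-Glo luminescence; concentration-effect curves were fitted after normalization.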
ASM inhibitor: blocks human secretory acid sphingomyelinase | 0.006% of 340,000 active | P17405 | AID 504937 | placental ASM, HMU-PC fluorogenic substrate, 60 min | Potency, µM (top dose mostly 57.5 µM), inactives show at the highest dose activity change, negative = inhibition, hits mostly inhibitors; also: potency is read from the fitted curve at half-maximal effect
Target sequence (P17405 47-631 limits assumed): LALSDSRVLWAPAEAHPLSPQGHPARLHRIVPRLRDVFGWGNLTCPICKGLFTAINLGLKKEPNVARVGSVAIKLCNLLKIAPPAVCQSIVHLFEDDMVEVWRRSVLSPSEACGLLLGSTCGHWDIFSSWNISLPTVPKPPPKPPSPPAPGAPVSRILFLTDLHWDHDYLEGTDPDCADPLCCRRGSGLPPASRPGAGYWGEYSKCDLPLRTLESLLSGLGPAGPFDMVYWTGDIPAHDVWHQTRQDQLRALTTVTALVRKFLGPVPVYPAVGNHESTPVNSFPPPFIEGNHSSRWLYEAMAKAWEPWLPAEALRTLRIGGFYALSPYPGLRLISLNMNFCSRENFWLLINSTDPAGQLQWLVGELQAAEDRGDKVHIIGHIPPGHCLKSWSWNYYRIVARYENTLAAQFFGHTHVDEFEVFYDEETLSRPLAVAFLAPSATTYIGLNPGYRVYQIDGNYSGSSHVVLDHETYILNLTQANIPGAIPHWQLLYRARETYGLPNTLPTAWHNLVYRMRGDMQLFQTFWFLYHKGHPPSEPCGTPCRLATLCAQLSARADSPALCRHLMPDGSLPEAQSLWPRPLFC
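Steps: dispense placental human ASM, pin compound, wait 10 min at room temperature, add HMU-PC0 substrate at 9 uM final, incubate 60 min at 37 °C, add stop solution raising pH to 10, read fluorescence.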
Active calls of the source: *; i = inactive; ? = inconclusive; . = no result given; ! = not confirmed by another sample; [ ] = dose if it differs, or a comment. A selection: hits, their analogues and other compounds. The true share with any hit is near 6.9%. Unless noted, calls follow the shape of the dose curve; as a rule, active = well fitted curve in the direction sought with a large enough effect; inconclusive = small, poorly fitted or top-dose-only effect, or another doubt; inactive = no such curve, though single readings can be large; an effect the other way counts as inactive or inconclusive.

SMILES	MCF10A rerep	KB-V1 cytotox	SW480 rerep	Giardia killer	KB-3-1 tox	ASM inhibitor
CC1(c2ccccc2)CC(C)(C)n2c(O)c(C3=NC(=S)NC3=O)c3cccc1c32 (configuration not stated)	7.9%	11.6µM*	16.5%	0.3	?	-3.3%
COC(=O)c1ccc(NC(=O)COc2ccccc2C(=O)Nc2ccccc2)cc1	.	i	.	.	i	.
COc1ccccc1CN1CCC(CNC(=O)c2cnn(-c3ccc(C)c(C)c3)c2C2CCN(C(=O)OC(C)(C)C)CC2)CC1	.	i	.	.	i	.
COc1ccc(CCN2CCC(Nc3nc4ccccc4n3Cc3ccc(F)cc3)CC2)cc1	4.61µM*	20.6µM*	3.66µM*!	-25.3	?	2.9%
O=C(N/C(=C\c1ccccc1)C(=O)N1CCOCC1)c1cccc(Br)c1	?	.	-1.0%	5.9	.	-2.2%
O=C(NCCN1C(=O)S/C(=C\c2ccc(Cl)c([N+](=O)[O-])c2)C1=O)C1=COCCO1	3.66µM*	i	-643.7%	2.2	?	-0.8%
CN(CC1COc2ccccc2O1)C(=O)c1cccc(S(=O)(=O)N2CCCC2)c1 (configuration not stated)	0.5%	8.2µM*	0.9%	8.7	i	-0.6%
COc1cc(OC)c2c(-c3cccc(-c4ccc(F)c(Cl)c4)c3)cc(=O)oc2c1	4.61µM*	?	?	-2.8	?	-11.2%
COc1ccc(N2CCN(C(=O)CSc3nc(-c4ccc(C(C)C)cc4)no3)CC2)cc1	.	i	.	.	i	.
CCN(CC)CCOc1ccc(-c2nc3cc(Cl)ccc3s2)cc1	23.7µM*	.	18.8µM*	.	.	.
CC(=O)N1CCc2c(sc(NC(=O)c3ccc([N+](=O)[O-])o3)c2C#N)C1	1.46µM*	i	2.31µM*	-88.2*	?	-5.9%
O=[N+]([O-])CC(c1ccc(F)cc1)c1c[nH]c2ccccc12 (configuration not stated)	13µM*	i	?	-21.0	?	-0.3%
CC[N+]1(CC(=O)c2ccc(Br)cc2)CCCCC1	.	i	.	.	i	.
Cn1c(-c2ccc(C=O)s2)nc2c3ccccc3c3ccccc3c21	10.3µM*	?	?	29.6	?	407.3%
COc1ccc(S(=O)(=O)N2CCc3ccccc32)cc1NC(C)=O	8.2µM*	?	?	32.4	23.1µM*	2.2%
C/C(CC(=O)NC(C)(C)C)=N\NC(N)=S	1.9%	i	-0.5%	-3.4	i	4.6%
COc1cccc(CC2(CO)CCCN(Cc3[nH]c4ccc(C)cc4c3C)C2)c1 (configuration not stated)	3.26µM*	?	?	29.5	?	-2.2%
Cc1oc(-c2ccccc2Cl)nc1CS(=O)(=O)CC(=O)NC(C)CCc1ccccc1 (configuration not stated)	.	i	.	.	i	.
CC1CCc2noc(NC(=O)c3ccccc3[N+](=O)[O-])c2C1 (configuration not stated)	.	i	.	.	i	.
O=C(CSc1nnc(-c2ccncc2)n1-c1ccccc1)Nc1ccc(F)cc1	.	i	.	.	i	.
CCN1CCN(c2oc(/C=C/c3ccccc3)nc2C#N)CC1	23.1µM*	i	?	-4.0	i	i
Cc1nc2nc(CNC(=O)c3cccc(F)c3)nn2c(C)c1CCC(=O)Nc1ccc(F)cc1	.	i	.	.	i	.
COc1ccc(OC)c(S(=O)(=O)Nc2ccc(Oc3ccccc3)cc2)c1	?	20.6µM*	-10.1%	8.5	i	-13.6%
O=C1C=C(Nc2ccccc2C(=O)O)c2ccccc2C1=O	29.7%	i	35.6%	28.9	i	-2.7%
O=C(NC(=S)Nc1cccc(Cl)c1N1CCCCC1)c1ccco1	?	i	18.4µM*	-9.7	i	-6.1%
SMILES	MCF10A rerep	KB-V1 cytotox	SW480 rerep	Giardia killer	KB-3-1 tox	ASM inhibitor
CCOC(=O)c1c(C)[nH]c(C)c1S(=O)(=O)N1CCC(C(=O)N2CCN(c3cc(C)ccc3C)CC2)CC1	.	i	.	.	16.4µM*	.
Cc1ccccc1Nc1nc(N)nc(CSc2nc3ccccc3s2)n1	23.3%	16.4µM*	-4.1%	-2.3	i	-3.3%
Cc1cc(C)n(-c2nc3ccccc3nc2N2CCCCCC2)n1	13.9%	i	3.8%	1.1	i	4.8%
O=C(N/C=N/OCc1cccc(C(F)(F)F)c1)N1OC[C@@H]2COc3ccc4ccccc4c3[C@@H]21	-2.5%	16.4µM*	1.8%	-8.8	?	3.2%
COc1ccc(S(=O)(=O)Nc2cccc(-c3ccc4nncn4n3)c2)cc1F	5.8µM*	?	5.17µM*	12.3	i	-3.6%
Cc1c(C(=O)OC(C)C)sc(NC(=O)C2c3ccccc3Oc3ccccc32)c1C(=O)OC(C)C	.	i	.	.	?	.
COc1ccc(Oc2nc3c(c(=O)n(C)c(=O)n3C)n2Cc2ccccc2Cl)cc1	.	i	.	.	i	.
COc1ccccc1-c1nnc2sc(COc3ccccc3)nn12	3.4%	i	1.5%	3.9	i	-1.3%
Cc1ccc(Cc2nnc3n(-c4ccccc4)nc(C(=O)c4ccccc4)n3c2=O)cc1	16.4µM*	8.2µM*	18.4µM*	-1.7	?	-10.8%
CCOC(=O)N1CCN(c2c(NCc3ccc(F)cc3)c(=O)c2=O)CC1	?	i	3.26µM*	10.9	5.17µM*	1.3%
Nc1nc(SCc2ccccc2)cc(SCc2ccccc2)n1	8.2µM*	i	7.8%	16.1	i	-2.8%
COc1cc(NC(=O)CSc2nccn2C)cc(OC)c1OC	.	i	.	.	i	.
CCOC(=O)c1cc(C#N)c(SC(C(=O)N2CCCCC2)c2ccccc2)nc1C (configuration not stated)	.	i	.	.	i	.
CCc1cc(=O)oc2c3c(cc(OCC(=O)Nc4cccnc4)c12)OC(C)(C)CC3	?	16.4µM*	0.3%	-5.7	i	11.6%
Oc1ccc(C[C@H]2CNC(=S)N2CC2CCCN2C[C@H](Cc2ccc(O)cc2)N2C[C@H](Cc3ccccc3)N(CCc3ccccc3)C2=S)cc1 (some centres not stated)	19.2%	i	?	4.3	23.1µM*	-21.4%
Cc1ccc(C)c(NC(=O)CSc2ncc3c(n2)-c2cc(Cl)ccc2N(Cc2ccccc2F)S3(=O)=O)c1	.	i	.	.	i	.
